Results filed as inconclusive are left out. A number with no mark means an inactive call. Calls of active or inactive are those of the source. The call rests on the fitted dose curve; in most records, active means well fitted cell-killing curve with a large enough effect; inconclusive means small, poorly fitted or top-dose-only effect; inactive means flat fitted curve, though single readings scatter.
Potency means the concentration at half of the fitted maximal effect.

This test is described as follows: Cell Viability - N2a (AID 540). Further: nearly all actives have a fitted effect of over 45% in size.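 On activity change, negative = cytotoxicity: plate controls were DMSO alone for no effect and tamoxifen control for full effect.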 The conditions noted are these: N2a mouse neuroblastoma cell viability; activity change, negative = cytotoxicity: at 92.2 µM (top of the series). The source says:
NIH Chemical Genomics Center [NCGC]
NIH Molecular Libraries Screening Centers Network [MLSCN]
National Institutes of Environmental Health Sciences [NIEHS]
National Toxicology Program [NTP]
We have developed a 1536-well cell-based assay for quantitative high throughput screening (qHTS) against a number of cell lines to determine in vitro cytotoxicity of small molecules. This particular assay uses the N2a cell line which is derived from mouse neuroblastoma.
NCGC Assay Protocol Summary:
The CellTiter-Glo luminescent cell viability assay (Promega) is a homogeneous method to measure the number of viable cells in culture. The end point readout of this assay is based on quantitation of intracellular ATP, an indicator of metabolic activity, using the luciferase reaction. Luciferase catalyzes the oxidation of beetle Luciferin to oxyluciferin and light in the presence of ATP. The luminescent signal is proportional to amount of ATP present.
Using the CellTiter-Glo luminescent cell viability assay, the amount of cellular ATP was measured in the N2a cell line with complete culture medium following compound treatment for 40 hours. The assay was performed in opaque white Kalypsys 1536-well plates. In the screen, tamoxifen and doxorubicin were used as positive controls. Library compounds were measured for their ability to cause acute toxicity in the cell line, as reflected by a decrease in intracellular ATP levels, in a concentration-dependent manner. […] AC50 values were determined from concentration-response data modeled with the standard Hill equation.
qHTS protocol for CellTiter Glo N2a cellular assay
[Step] [Parameter] [Value] [Description]
1. Reagent; 5 uL; 1500 N2a cells/well
2. Time; 5 hr; 37 °C incubation
4. Controls; 23 nL; Tamoxifen 0.34 uM to 100 uM & Doxorubicin 0.02 nM to 100 uM
5. Time; 40 hr; 37 °C incubation
6. Reagent; 5 uL; CellTiter Glo reagent
7. Time; 20 min; Room Temperature
8. Detection; Luminescence; Viewlux plate reader
Keywords: cell viability, cytotoxicity, N2a cell line, luminescence, NTPHTS, NTPHTS_NCGC, NIEHS, EPA, DSSTox, MLSMR, MLSCN, NIH Roadmap, qHTS, NCGC
For `CC(C)NCC(O)COc1cccc2ccccc12` (stereo not given), the “activity change, negative = cytotoxicity” value is -26.5%. As for `O=c1cc(-c2ccccc2)oc2ccccc12`, the “activity change, negative = cytotoxicity” value was -3.38%. `CN1CCC[C@H]1c1cccnc1`: the “activity change, negative = cytotoxicity” value is 1.59%. Still for that read-out and setting: the same measure for `CN(C)CCC(c1ccc(Cl)cc1)c1ccccn1` (stereo not given): -1.67%. Take `CN(C)c1ccc(N=NS(=O)(=O)O)cc1`: the Potency is 31.6 µM (active). As to `COc1cc(CNC(=O)CCCC/C=C/C(C)C)ccc1O`, the “activity change, negative = cytotoxicity” value is -2.73%. On the same count and under the same terms, the same measure for `c1ccc2sc(SSc3nc4ccccc4s3)nc2c1`: 6.62%; for `S=c1[nH]c2ccccc2s1`: -10.5%. As to `CCCOC(=O)c1ccc(O)cc1`, the Potency result is “inactive”.

Consider `O=C1CN(/N=C/c2ccc([N+](=O)[O-])o2)C(=O)N1`, for which the Potency was 31.6 µM (active).

As to `CCCCCCCCCCCCCCCCCC(=O)O`, the “activity change, negative = cytotoxicity” value was -3.14%. Consider `O=C(O)c1cc(O)c(O)c(O)c1`, for which the “activity change, negative = cytotoxicity” value was -12.7%. Turning to `c1cnc2c(c1)ccc1cccnc12`, the Potency was 3.98 µM (active). Take `N=C1N=C(N)c2cc3ccccc3cc21`: the activity change, negative = cytotoxicity is -112% (active). For the molecule `NCCO`, the “activity change, negative = cytotoxicity” value was -23.5%.

With `Nc1ccc(O)c(C(=O)O)c1`, the “activity change, negative = cytotoxicity” value was 7.75%. On the same count and under the same terms, the same measure for `O=C(O)/C=C\C(=O)O`: 2.44%; for `C#C[C@]1(O)CC[C@H]2[C@@H]3CCc4cc(O)ccc4[C@H]3CC[C@@]21C`: -25.4%. On the same count and under the same terms, next, `CC1(C)S[C@@H]2[C@H](NC(=O)[C@H](N)c3ccccc3)C(=O)N2[C@H]1C(=O)O`: 3.13%. For `CN(C)c1ccc(C(=C2C=CC(=[N+](C)C)C=C2)c2ccccc2)cc1`, the Potency was 0.0316 µM (active).

The values are drawn from PubChem BioAssay (NCATS).
